# Screening data (PubChem BioAssay)
# Hits are enriched below; roughly 10% of the tested compounds scored in any of these assays.
# BAZ2B block = inhibitors of human BAZ2B bromodomain. Q9UIF8. AlphaScreen BAZ2B-H3K14Ac peptide displacement. Potency, µM (top dose mostly 114 µM), for the others: at the top dose activity change, negative = inhibition, actives largely listed as inhibitors. 360,000 compounds, 4.4% hits; note: potency is the fitted concentration of half-maximal effect; % is set by controls: 0 for no effect and ±100 for the full control effect; nearly all actives have a fitted effect of over 60% in size
#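 AlphaScreen luminescence quantifies BAZ2B engagement of H3K14Ac peptide; the protein and biotinylated peptide are both at 50 nM final, buffer PBS pH 7.4 with 0.01% Tween-20, all steps at room temperature.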
# JMJD2A Tudor inh = blocks the human JMJD2A Tudor domain. AID 504339. 390,000 compounds, 4.4% hits. Potency, µM (highest dose often 114 µM), without a hit: at the highest dose activity change, negative = inhibition, hits mostly inhibitors. O75164. AlphaScreen JMJD2A-Tudor / H3K4me3 peptide binding; note: potency is the fitted concentration of half-maximal effect; % is set by controls: 0 for no effect and ±100 for the full control effect; nearly all actives have a fitted effect of over 50% in size
# HP1b chromo inh = HP1-beta chromodomain-methylated histone interaction inhibition; P83916; AlphaScreen HP1-beta / biotin-H3K9me3 peptide binding; Potency, µM (highest dose often 114 µM), inactives show top-dose activity change, negative = inhibition, hits mostly inhibitors; 390,000 compounds, 0.56% hits; note: potency is the fitted concentration of half-maximal effect; nearly all actives have a fitted effect of over 70% in size
#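 Compound inhibition of the preformed complex between 50 nM HP1-beta and 50 nM biotinylated H3K9me3 peptide was read by AlphaScreen. Buffer was PBS pH 7.4 with 0.01% Tween-20. Incubations ran 30 min at room temperature, with 10 ug/mL donor/acceptor beads.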
# Six1-Eya2 inh = inhibitors of human Six1/Eya2 interaction | 360,000 compounds, 0.56% hits | AlphaScreen GST-Six1/His-Eya2 binding, biochemical; active compounds read low | activity change, % (no concentration beside the values) | Q15475+O00167; in the data active = activity change below about -65%; inconclusive = mostly about -30% to -63%; note: % is set by controls: 0 for no effect and ±100 for the full control effect
# Target sequence (O00167 whole entry, looked up): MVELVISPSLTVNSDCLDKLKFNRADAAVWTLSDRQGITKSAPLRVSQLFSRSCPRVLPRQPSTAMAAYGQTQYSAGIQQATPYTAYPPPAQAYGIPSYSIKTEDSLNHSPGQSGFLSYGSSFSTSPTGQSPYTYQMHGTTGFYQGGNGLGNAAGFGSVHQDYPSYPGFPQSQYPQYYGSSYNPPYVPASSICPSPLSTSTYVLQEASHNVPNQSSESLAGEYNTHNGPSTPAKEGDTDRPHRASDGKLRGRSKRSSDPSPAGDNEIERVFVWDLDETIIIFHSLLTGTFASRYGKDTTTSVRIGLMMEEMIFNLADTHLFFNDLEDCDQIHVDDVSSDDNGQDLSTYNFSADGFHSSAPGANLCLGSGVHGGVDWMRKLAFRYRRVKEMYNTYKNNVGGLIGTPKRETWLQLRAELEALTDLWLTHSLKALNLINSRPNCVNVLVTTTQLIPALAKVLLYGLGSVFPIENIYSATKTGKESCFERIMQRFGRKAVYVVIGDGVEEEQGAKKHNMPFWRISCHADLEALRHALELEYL
# Target sequence (Q15475 whole entry, looked up): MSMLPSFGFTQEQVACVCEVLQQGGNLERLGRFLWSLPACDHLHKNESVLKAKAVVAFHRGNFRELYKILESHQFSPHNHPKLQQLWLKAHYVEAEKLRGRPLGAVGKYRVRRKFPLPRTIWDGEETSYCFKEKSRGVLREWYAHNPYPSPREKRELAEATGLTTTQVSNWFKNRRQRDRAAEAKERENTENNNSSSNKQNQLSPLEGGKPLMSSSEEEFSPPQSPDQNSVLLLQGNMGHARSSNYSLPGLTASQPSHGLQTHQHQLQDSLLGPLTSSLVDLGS
#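 Compounds are tested against tagged Six1 and Eya2 proteins bridged by glutathione donor and nickel acceptor beads; after a one-hour incubation at 37 °C without light, AlphaScreen emission is recorded.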
# G9a inh = inhibitors of human histone lysine methyltransferase G9a | G9a H3K9 monomethylation, AlphaScreen, 2 h | Potency, µM (doses to about 102 µM), without a hit: at the highest dose activity, negative = inhibition, most hits filed as inhibitors | 350,000 compounds, 8.8% hits | AID 504332; note: potency is the fitted concentration of half-maximal effect; % is set by controls: 0 for no effect and ±100 for the full control effect; nearly all actives have a fitted effect of over 75% in size
#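 Quantitative HTS format: methyltransferase activity on a biotin-tagged H3K9 peptide is measured by AlphaScreen, using a rabbit anti-monomethyl-H3K9 antibody with streptavidin donor and anti-IgG acceptor beads. Final levels are 20 nM enzyme, 500 nM peptide, 20 uM SAM; 2 h RT.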
# CtBP-E1A inh = blocks the CtBP interaction with E1A. AlphaScreen GST-E1A/His-CtBP binding, 1536-well; active compounds read low. activity change, % (concentration not given with the values). 340,000 compounds, 0.49% hits; in the data active = activity change below about -65%; inconclusive = mostly about -30% to -63%; note: % is set by controls: 0 for no effect and ±100 for the full control effect
#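 Homogeneous bead-based format: GST-tagged E1A captured on glutathione donor beads, His-tagged CtBP on nickel acceptor beads; compounds precede bead addition by 2 h at 37 °C.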
# Numbers without * were called inactive; ? = inconclusive; . = no result shown; ! = a repeat was not active; [ ] = another dose, or the depositor's remark. Unless noted, calls come from the whole dose curve; as a rule, active = well fitted inhibition curve with a large enough effect; inconclusive = small, poorly fitted or top-dose-only effect; inactive = no such curve, though single readings can be large or run the other way.
SMILES,BAZ2B block,JMJD2A Tudor inh,HP1b chromo inh,Six1-Eya2 inh,G9a inh,CtBP-E1A inh
Nc1ccc(CC(N)c2csc(Nc3ncccn3)n2)cc1 (configuration not stated),.,.,.,-66.6*,.,-75.2*
C1=CC2C3C=CC(C3)C2C1 (configuration not stated),-6.2%,-5.5%,46.5%,-1.6,12.3%[0.501 µM],4.6
Nc1ccc2cc(Br)ccc2c1,.,?,?,-6.8,50.1µM*,6.6
c1ccc2c(c1)OC[C@@H](C1=NCCN1)O2,.,.,.,.,8.4%[21.5 µM],.
CCOC(=O)CNC(=S)N1CC2C[C@@H](C1)Cn1c2cccc1=O,0.9%,1.4%,27.3%,1.3,-1.3%,2.6
C[C@]12CC[C@H](OS(=O)(=O)O)CC1=CCC1C2CC[C@]2(C)C(=O)CC[C@@H]12 (some centres not stated),.,.,.,.,32.3%[12.7 µM],.
O=C1NC(=O)C(=Cc2cccc(OCCOc3ccccc3)c2)C(=O)N1,15.2%,?,-5.1%,-5.4,35.5µM*,2.1
COc1ccc(-c2oc(=O)n(C)c2-c2ccc(OC)cc2)cc1,31.6µM*,?,0.0%,-8.6,-14.1%,-11.9
CN1CCC[C@H]1c1cccnc1,-5.2%,?,24.0%,0.1,14.1µM*!,6.9
Cc1cccnc1-n1c(-c2ccco2)nc2ccccc2c1=O,-6.0%,13.0%,21.6%,-2.4,50.1µM*,-2.9
CC(C)(O)C1C2OC(=O)C1[C@]1(O)C[C@H]3O[C@]34C(=O)O[C@H]2[C@]14C (some centres not stated) (tested in a mixture with another compound),.,.,.,.,22.1%[12.7 µM],.
CCCOc1ccc(C(=O)NC(=S)N2C[C@H]3C[C@H](C2)c2cccc(=O)n2C3)cc1,-10.2%,?,-15.0%,1.0,11.2µM*,6.3
COc1ccc(CCNC(=O)CCc2c(C)nc3c(-c4ccc(F)cc4)c(C)nn3c2C)cc1OC,-24.5%,-8.8%,47.7%,.,16.2%[59 µM],.
CCN1C(=O)C(=Cc2ccc(N3CCOCC3)o2)C(=O)N(CC)C1=S,39.8µM*,-34.2%,-8.0%,7.7,.,.
Oc1cc2c(cc1CN1CCN(c3ccccc3F)CC1)OCO2,?,39.8µM*,70.8µM*,-27.1,8.91µM*,-16.5
CCOP(=O)(OCC)C(NC(=O)c1cccc(C)c1)C(Cl)(Cl)Cl (configuration not stated),6.9%,-9.6%,33.8%,3.9,.,.
Cc1cccc(N2C(=O)NC(=O)/C(=C\C=C\c3ccco3)C2=O)c1,?,?,-19.9%,-1.1,3.98µM*,0.3
COC(=O)C1=C(C)NC(C)=C(C(=O)OC)C1c1ccccc1[N+](=O)[O-],39.8µM*,?,?,-28.4,2.99µM*,?
CN(C)c1ccc(C=C2C(=O)NC(=S)NC2=O)cc1,.,50.1µM*,-2.6%,0.9,.,0.9
COC(=O)[C@@]1(Cc2ccc(F)cc2)[C@H]2c3cc(C(=O)N(C)C)[nH]c3C[C@H]2CN1C(=O)c1ccccc1,50.1µM*,-19.7%,9.5%,-6.9,?,-2.4
Cc1ccc(C(O)P(=O)(OCCC(C)C)c2ccc(N(C)C)cc2)cc1 (configuration not stated),?,-22.8%,12.6%,-7.5,7.1%[2.33 µM],-0.6
COc1ccc(CCNC(=O)c2ccc3c(c2)N=C(C)c2cc(C)ccc2S3)cc1OC,-31.3%,?,-3.9%,.,-49.9%[59 µM],.
CC1=CC(=O)C2=C(C)C[C@@H](O)[C@@H]3[C@@H](OC(=O)[C@H]3C)[C@H]12,.,.,.,.,22.9%[21.5 µM],.
CCOc1ccc(C2SCC(=O)Nc3c2c(=O)[nH]n3C2CCCCCC2)cc1 (configuration not stated),-21.0%,-24.3%,17.5%,-0.4,2.4%[59 µM],3.7
CC12CCCCC1N(O)CN2O (configuration not stated),3.9%,?,46.3%,-1.2,7.94µM*,0.9
SMILES,BAZ2B block,JMJD2A Tudor inh,HP1b chromo inh,Six1-Eya2 inh,G9a inh,CtBP-E1A inh
O=P1(c2ccccc2)Nc2ccccc2N1c1ccccc1 (configuration not stated),.,50.1µM*,?,-4.9,.,-6.4
COc1ccc(N2C(=O)/C(=C/C=C/c3ccccc3[N+](=O)[O-])C(=O)NC2=S)cc1,50.1µM*,12.6µM*,25.1µM*,-16.1,6.31µM*,-1.4
CC(C)CN(CC(C)C)c1ccc(C=C2C(=O)NC(=S)NC2=O)cc1[N+](=O)[O-],35.5µM*,35.5µM*,-83.9%,-26.6,?,0.0
Cn1c(=O)n(C)c2cc(CNCCc3ccc(F)cc3)ccc21,-4.4%,-18.5%,15.8%,.,7.4%[59 µM],.
Cn1c(O)c(C(=Nc2ccccc2)SCc2ccccc2Cl)c(=O)n(C)c1=O,50.1µM*,-21.9%,19.8%,0.4,.,2.2
COc1ccc(N2C(=O)CC(=O)NC2=O)cc1,-26.6%,-5.2%,29.7%,-2.5,-42.1%[59 µM],5.2
C[N+](C)(C)c1ccccc1,-12.7%,?,17.5%,-5.5,20µM*,5.9
Clc1ccc2c(c1)CCc1cccnc1C2=C1CCNCC1,?,.,.,.,-1.2%[59 µM],.
O=C(c1c[nH]c(C(=O)C(Cl)(Cl)Cl)c1)c1ccccc1Cl,?,?,11.4%,9.4,-1.7%[59 µM],8.4
COc1ccc(NC(c2ccccc2)P(=O)(Oc2ccccc2)Oc2ccccc2)cc1 (configuration not stated),25.1µM*,?,1.9%,-6.4,25.1µM*,.
CCOC(=O)Cn1c(-c2ccccc2)ccc(C#N)c1=O,42.8%,48.5%,91.3%,33.1,9.2%[59 µM],-16.5
CCCCOc1ccc(Cn2c(=O)oc3ccccc32)cc1,-7.9%,-5.3%,83.9%,19.7,15.8%,18.9
c1cncc(C2CCCCN2Cc2ccc3c(c2)OCO3)c1 (configuration not stated),?,-33.1%,0.6%,2.4,79.4µM*,-8.7
CNS(=O)(=O)c1ccc(N=Cc2c(O)n(-c3ccc(C)cc3)c(=O)[nH]c2=O)cc1,-14.3%,-17.1%,37.8%,14.8,.,0.0
Cc1ccc(-n2sc3ccccc3c2=O)cc1,7.94µM*,7.08µM*,?,-9.2,1.12µM*,-9.5
CCCCCCn1c(O)c(C=Nc2ccccc2N2CCOCC2)c(=O)[nH]c1=S,-12.5%,-7.4%,59.3%,0.0,-37.7%,9.2
CN1C(=O)C(=Cc2cn(CC(=O)N3CCCC3)c3ccccc23)C(=O)N(C)C1=O,-21.0%,-16.1%,5.4%,9.0,28.2µM*,7.4
COc1ccc(N2C(=O)NC(=O)/C(=C\c3ccc([N+](=O)[O-])s3)C2=O)cc1,31.6µM*,22.4µM*,22.4µM*,?,7.94µM*,-20.7
